Assay results published in the supplement of paper PMC10849652.
About 7,900 targets were measured; listed, in parts, are those with a hit and a random draw of the rest. About 0.6% of all pairs of compound and target were hits.

Assays:
Assay in all cases: log2 fold change, soluble protein after heating vs DMSO (PISA); higher = thermal stabilisation; K562 cells, 10 uM, 30 min; active = over 0.2 and 3.5 SD of the protein, either way, in both replicates (recomputed)
[1] = compound: C1=CC=C(C=C1)[C@H](COC2=CC3=C(C=C2)NC(=O)N3)NC(=O)C4=CC=CN(C4=O)CC5=CC(=C(C=C5)F)F
Procedure, shortened: (§1)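 Values are thermal stability changes relative to control samples and are taken from duplicates. They are stated as log2 fold changes. Before quantification by TMTpro 16plex LC-MS/MS with equalised channel sums, K562 cells at 2×10^6 cells/mL were treated with 10 μM compound for 30 min, heated in aliquots for 3 min across 48°C-58°C, pooled, extracted in PBS with 0.5% NP-40 at 4°C, and centrifuged at 21,000xg for 90 min to give the soluble supernatant.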

[2] = compound: CC1=C(SC2=C1C(=N[C@H](C3=NN=C(N32)C)CC(=O)N)C4=CC=C(C=C4)Cl)C
Procedure, shortened: as §1

[3] = compound: CC1=C2C(=CC=C1)N=C(N(C2=O)C3=CC=CC=C3C)CN4C=NC5=C(N=CN=C54)N
Procedure, shortened: as §1

[4] = compound: Cc1sc2c(c1C)C(c1ccc(Cl)cc1)=N[C@@H](CC(=O)OC(C)(C)C)c1nnc(C)n1-2
Procedure, shortened: as §1

[5] = compound: c1ccc([C@@H]2C[C@H]2NC2CCNCC2)cc1
Procedure, shortened: as §1

Measured: log2 fold change

LTV1 (UniProt Q96GA3)
Chain of UniProt Q96GA3 (Q96GA3 whole entry, looked up): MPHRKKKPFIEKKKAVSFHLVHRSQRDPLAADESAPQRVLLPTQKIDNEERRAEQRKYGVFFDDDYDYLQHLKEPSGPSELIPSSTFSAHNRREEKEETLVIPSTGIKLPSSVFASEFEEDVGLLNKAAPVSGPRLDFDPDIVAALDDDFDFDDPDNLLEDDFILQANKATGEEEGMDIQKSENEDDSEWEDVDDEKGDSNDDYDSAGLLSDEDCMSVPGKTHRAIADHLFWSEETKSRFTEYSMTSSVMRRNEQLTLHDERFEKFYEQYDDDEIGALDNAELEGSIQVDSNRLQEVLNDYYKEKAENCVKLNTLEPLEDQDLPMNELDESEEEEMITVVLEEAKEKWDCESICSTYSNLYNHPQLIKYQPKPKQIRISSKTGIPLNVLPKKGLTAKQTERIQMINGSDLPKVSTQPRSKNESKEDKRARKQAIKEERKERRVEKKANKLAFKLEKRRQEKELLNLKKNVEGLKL
inactive: [1] -0.02 | [2] -0.137 | [3] -0.033 | [4] 0.17 | [5] 0

LARP7 isoform 3 (UniProt Q4G0J3)
Chain of UniProt Q4G0J3 (Q4G0J3 whole entry, looked up): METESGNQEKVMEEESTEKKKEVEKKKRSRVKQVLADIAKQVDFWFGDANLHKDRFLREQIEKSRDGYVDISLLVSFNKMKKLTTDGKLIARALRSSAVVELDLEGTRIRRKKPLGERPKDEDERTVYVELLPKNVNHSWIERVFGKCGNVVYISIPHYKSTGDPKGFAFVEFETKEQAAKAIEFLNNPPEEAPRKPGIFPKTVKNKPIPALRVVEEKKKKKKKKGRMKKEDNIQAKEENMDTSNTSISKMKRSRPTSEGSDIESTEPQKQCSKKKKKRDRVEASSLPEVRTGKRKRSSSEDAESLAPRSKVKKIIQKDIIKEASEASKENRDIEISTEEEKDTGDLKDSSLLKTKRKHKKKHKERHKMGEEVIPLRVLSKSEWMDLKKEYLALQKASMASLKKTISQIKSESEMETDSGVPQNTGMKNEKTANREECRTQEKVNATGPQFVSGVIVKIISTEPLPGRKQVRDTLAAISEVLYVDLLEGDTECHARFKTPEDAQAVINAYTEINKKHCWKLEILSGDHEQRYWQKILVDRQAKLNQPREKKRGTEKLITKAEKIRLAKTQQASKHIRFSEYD
inactive: [1] 0.018 | [2] -0.032 | [3] 0.045 | [4] -0.048 | [5] 0.027

L2HGDH (UniProt Q9H9P8)
Chain of UniProt Q9H9P8 (Q9H9P8 whole entry, looked up): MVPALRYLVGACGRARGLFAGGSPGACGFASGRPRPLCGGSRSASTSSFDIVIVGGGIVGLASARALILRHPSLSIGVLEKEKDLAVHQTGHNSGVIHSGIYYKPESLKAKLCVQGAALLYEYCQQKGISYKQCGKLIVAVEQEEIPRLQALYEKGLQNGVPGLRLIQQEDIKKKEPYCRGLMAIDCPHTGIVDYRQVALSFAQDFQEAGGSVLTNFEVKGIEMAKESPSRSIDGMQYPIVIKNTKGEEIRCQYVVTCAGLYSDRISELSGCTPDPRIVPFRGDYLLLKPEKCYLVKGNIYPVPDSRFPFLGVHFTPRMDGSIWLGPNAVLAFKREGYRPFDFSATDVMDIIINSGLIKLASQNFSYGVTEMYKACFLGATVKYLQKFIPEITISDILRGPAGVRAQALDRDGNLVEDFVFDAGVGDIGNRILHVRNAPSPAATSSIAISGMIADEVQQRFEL
inactive: [1] -0.031 | [2] 0.07 | [3] 0.078 | [4] 0.018 | [5] -0.029

KCT2 (UniProt Q8NC54)
inactive: [1] 0.046 | [2] 0.024 | [3] -0.01 | [4] -0.014 | [5] 0.028

MAIP1 (UniProt Q8WWC4)
inactive: [1] 0.012 | [2] 0.075 | [3] 0.028 | [4] -0.026 | [5] 0.002

IGFBP4 (UniProt P22692)
inactive: [1] -0.019 | [2] -0.046 | [3] 0.087 | [4] -0.103 | [5] 0.148

MAP3K20 (UniProt Q9NYL2)
inactive: [1] 0.02 | [2] -0.037 | [3] 0.017 | [4] 0.005 | [5] 0.022

IGF2BP2 (UniProt Q9Y6M1)
inactive: [1] 0.122 | [2] -0.271 | [3] -0.038 | [4] 0.25 | [5] 0.019

MIEF1 (UniProt L0R8F8)
inactive: [1] 0.072 | [2] 0.026 | [3] 0.039 | [4] -0.092 | [5] 0.007

JAK3 (UniProt P52333)
inactive: [1] -0.011 | [2] 0.075 | [3] -0.027 | [4] 0.009 | [5] 0.032

LPIN1 isoform 7 (UniProt Q14693)
Chain of UniProt Q14693 (Q14693 whole entry, looked up): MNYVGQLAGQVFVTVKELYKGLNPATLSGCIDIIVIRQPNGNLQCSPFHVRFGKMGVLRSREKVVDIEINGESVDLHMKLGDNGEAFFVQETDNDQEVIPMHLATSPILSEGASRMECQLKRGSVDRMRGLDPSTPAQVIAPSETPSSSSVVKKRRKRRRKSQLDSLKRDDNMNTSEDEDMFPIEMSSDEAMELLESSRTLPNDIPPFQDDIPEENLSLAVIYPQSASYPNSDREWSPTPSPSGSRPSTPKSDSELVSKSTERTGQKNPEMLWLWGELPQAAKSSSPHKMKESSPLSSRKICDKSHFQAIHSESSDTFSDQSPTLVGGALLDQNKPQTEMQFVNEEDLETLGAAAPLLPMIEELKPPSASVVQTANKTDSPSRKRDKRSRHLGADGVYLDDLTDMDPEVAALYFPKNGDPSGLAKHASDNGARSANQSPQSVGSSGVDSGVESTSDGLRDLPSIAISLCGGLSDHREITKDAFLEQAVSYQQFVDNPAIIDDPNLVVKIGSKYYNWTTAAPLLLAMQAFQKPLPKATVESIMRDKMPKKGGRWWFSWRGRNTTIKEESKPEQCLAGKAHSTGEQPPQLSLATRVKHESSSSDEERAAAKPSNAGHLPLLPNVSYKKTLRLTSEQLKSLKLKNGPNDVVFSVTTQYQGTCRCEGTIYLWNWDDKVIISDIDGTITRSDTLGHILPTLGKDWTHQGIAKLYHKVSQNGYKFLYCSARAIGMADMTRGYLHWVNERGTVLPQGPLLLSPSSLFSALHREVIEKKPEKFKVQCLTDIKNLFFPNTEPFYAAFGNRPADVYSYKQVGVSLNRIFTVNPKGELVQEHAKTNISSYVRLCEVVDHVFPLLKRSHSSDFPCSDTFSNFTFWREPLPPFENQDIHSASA
inactive: [1] -0.071 | [2] 0.086 | [3] 0.071 | [4] 0.02 | [5] 0.023

LEO1 (UniProt Q8WVC0)
inactive: [1] -0.009 | [2] 0.046 | [3] -0.009 | [4] -0.016 | [5] -0.011

MAP2K1 (UniProt Q02750)
Chain of UniProt Q02750 (Q02750 whole entry, looked up): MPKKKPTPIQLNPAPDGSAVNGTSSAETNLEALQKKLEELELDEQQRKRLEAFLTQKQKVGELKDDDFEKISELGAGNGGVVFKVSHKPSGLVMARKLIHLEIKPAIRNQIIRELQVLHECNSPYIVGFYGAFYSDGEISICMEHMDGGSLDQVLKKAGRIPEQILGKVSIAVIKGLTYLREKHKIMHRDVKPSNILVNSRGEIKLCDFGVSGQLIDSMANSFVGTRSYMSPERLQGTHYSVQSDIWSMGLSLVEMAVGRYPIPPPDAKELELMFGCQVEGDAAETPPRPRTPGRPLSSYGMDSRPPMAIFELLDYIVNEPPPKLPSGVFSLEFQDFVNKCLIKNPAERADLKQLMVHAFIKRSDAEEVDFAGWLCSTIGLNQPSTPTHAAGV
inactive: [1] -0.01 | [2] 0.033 | [3] 0.099 | [4] -0.015 | [5] 0

LTN1 isoform 3 (UniProt O94822)
inactive: [1] -0.058 | [2] 0.015 | [3] 0.08 | [4] -0.003 | [5] -0.005

KPNA6 (UniProt O60684)
inactive: [1] -0.017 | [2] -0.046 | [3] 0.093 | [4] 0.105 | [5] 0.07

IMMT isoform 2 (UniProt Q16891)
inactive: [1] 0.021 | [2] 0.029 | [3] 0.035 | [4] 0.091 | [5] 0.033

MIF (UniProt P14174)
inactive: [1] -0.101 | [2] 0.016 | [3] 0.015 | [4] -0.083 | [5] 0.004

KLHL18 (UniProt O94889)
Chain of UniProt O94889 (O94889 whole entry, looked up): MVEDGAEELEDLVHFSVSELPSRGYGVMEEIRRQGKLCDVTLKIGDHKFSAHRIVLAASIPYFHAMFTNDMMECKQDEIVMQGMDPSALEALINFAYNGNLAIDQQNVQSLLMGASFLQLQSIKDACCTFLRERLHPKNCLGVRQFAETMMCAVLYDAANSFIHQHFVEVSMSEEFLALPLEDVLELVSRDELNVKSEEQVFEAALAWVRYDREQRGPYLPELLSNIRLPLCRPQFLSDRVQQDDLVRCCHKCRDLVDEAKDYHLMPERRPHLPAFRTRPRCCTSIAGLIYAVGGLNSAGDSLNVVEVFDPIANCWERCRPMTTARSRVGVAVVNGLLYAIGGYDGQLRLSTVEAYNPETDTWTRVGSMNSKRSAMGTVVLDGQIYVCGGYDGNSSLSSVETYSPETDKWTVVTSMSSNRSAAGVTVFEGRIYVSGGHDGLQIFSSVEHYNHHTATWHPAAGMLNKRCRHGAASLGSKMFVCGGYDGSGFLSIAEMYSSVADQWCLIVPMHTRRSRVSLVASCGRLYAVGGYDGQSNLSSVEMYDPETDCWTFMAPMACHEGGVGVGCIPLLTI
inactive: [1] 0.014 | [2] 0.101 | [3] 0.135 | [4] 0.017 | [5] -0.021

MAGI1 (UniProt Q96QZ7)
inactive: [1] 0.025 | [2] -0.026 | [3] -0.005 | [4] 0.054 | [5] -0.016

IRF2BPL (UniProt Q9H1B7)
inactive: [1] -0.051 | [2] 0.027 | [3] 0.001 | [4] -0.067 | [5] -0.043

MAP1LC3B2 (UniProt A6NCE7)
inactive: [1] 0.015 | [2] 0.113 | [3] 0.021 | [4] -0.015 | [5] -0.073

MDN1 (UniProt Q9NU22)
inactive: [1] -0.08 | [2] 0.041 | [3] 0.059 | [4] -0.054 | [5] -0.049

LGALS8 isoform 2 (UniProt O00214)
Chain of UniProt O00214 (O00214 whole entry, looked up): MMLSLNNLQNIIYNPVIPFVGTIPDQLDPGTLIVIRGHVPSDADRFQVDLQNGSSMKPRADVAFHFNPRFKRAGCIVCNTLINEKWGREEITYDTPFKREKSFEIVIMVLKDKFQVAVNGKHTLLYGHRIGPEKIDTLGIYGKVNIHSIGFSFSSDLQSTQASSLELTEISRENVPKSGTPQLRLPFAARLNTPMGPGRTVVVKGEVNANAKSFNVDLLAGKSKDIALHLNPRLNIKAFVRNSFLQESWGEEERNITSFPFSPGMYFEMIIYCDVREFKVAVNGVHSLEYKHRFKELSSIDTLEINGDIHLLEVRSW
inactive: [1] -0.032 | [2] 0.011 | [3] -0.166 | [4] -0.022 | [5] -0.12

KTN1 (UniProt Q86UP2)
Chain of UniProt Q86UP2 (Q86UP2 whole entry, looked up): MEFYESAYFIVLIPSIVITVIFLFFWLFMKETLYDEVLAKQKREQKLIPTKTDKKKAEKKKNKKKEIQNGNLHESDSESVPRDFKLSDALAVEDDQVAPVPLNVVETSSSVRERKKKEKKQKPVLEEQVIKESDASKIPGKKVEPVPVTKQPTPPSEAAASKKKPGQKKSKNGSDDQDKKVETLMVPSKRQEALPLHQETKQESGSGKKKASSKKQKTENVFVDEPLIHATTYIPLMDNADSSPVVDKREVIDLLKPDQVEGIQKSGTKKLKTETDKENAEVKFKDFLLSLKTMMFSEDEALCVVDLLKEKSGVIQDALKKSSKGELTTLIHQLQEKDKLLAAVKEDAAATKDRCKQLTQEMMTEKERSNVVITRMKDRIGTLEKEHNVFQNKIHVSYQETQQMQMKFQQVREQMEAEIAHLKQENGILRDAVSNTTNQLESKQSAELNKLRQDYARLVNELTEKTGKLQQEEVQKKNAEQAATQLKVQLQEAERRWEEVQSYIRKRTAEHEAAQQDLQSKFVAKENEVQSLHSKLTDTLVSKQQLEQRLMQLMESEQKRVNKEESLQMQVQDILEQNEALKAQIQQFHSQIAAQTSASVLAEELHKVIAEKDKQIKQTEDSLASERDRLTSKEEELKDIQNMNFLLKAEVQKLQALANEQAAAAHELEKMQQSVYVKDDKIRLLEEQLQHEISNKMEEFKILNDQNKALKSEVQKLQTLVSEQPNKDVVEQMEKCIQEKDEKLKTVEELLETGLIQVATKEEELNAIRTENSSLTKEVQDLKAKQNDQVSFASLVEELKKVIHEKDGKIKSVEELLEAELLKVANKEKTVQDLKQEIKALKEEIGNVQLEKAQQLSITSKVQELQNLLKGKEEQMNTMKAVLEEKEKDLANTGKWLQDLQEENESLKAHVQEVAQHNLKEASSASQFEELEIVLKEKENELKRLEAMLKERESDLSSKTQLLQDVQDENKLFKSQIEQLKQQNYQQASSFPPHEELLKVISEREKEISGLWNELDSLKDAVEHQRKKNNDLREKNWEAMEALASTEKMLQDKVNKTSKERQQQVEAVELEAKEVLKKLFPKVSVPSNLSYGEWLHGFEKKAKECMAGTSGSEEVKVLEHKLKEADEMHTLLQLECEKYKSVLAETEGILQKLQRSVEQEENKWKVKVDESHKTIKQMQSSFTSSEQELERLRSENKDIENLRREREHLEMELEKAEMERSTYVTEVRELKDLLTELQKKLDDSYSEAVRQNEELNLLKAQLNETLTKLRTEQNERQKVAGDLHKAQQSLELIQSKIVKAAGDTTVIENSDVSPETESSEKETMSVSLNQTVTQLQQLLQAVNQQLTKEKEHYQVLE
inactive: [1] 0.005 | [2] -0.012 | [3] 0.019 | [4] 0.036 | [5] 0.001
